Several values for one entry are separate records, joined by “and”; a condition that tells them apart may be missing. Identical values can stand only once. Results filed as inconclusive are left out. Activity calls are given as the source filed them. Calls come from the whole dose curve; as a rule, active = well fitted curve in the direction sought with a large enough effect; inconclusive = small, poorly fitted or top-dose-only effect, or another doubt; inactive = no such curve, though single readings can be large; an effect the other way counts as inactive or inconclusive.
Legend:
[1] = qHTS of pediatric cancer cell lines to identify multiple opportunities for drug repurposing: Primary screen for LAN-5 cells (AID 1347100); note: potency is the fitted concentration of half-maximal effect
Summary of the method: (§1)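 Viability after 48 h compound treatment at 37C, 500-1,000 cells/well, read as ATP luminescence with CellTiter-Glo. Primary screens used 11-point (MIPE, 0.78 nM-46 µM) or 8-point (NPC, 0.59 nM-46 µM) final concentrations; follow-up screens used 11-point dilutions.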

[2] = qHTS of pediatric cancer cell lines to identify multiple opportunities for drug repurposing: Primary screen for BT-12 cells (AID 1347101); note: nearly all actives have a fitted effect of over 25% in size; note: potency is the fitted concentration of half-maximal effect
Summary of the method: (§2)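 Cells (500-1,000/well) rested 5 h, then received compounds for 48 h; metabolically active cells were measured by CellTiter-Glo luminescence. Final concentrations spanned up to 46 µM (MIPE, 11-point) or 0.59 nM-46 µM (NPC, 8-point) in primary screens, 11-point in follow-ups.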

[3] = qHTS of pediatric cancer cell lines to identify multiple opportunities for drug repurposing: Primary screen for Rh18 cells (AID 1347102); note: nearly all actives have a fitted effect of over 65% in size; note: potency is the fitted concentration of half-maximal effect
Summary of the method: as §1

[4] = qHTS of pediatric cancer cell lines to identify multiple opportunities for drug repurposing: Primary screen for OHS-50 cells (AID 1347103); note: nearly all actives have a fitted effect of over 40% in size; note: potency is the fitted concentration of half-maximal effect
Summary of the method: as §2

[5] = qHTS of pediatric cancer cell lines to identify multiple opportunities for drug repurposing: Primary screen for RD cells (AID 1347104); note: nearly all actives have a fitted effect of over 55% in size; note: potency is the fitted concentration of half-maximal effect
Summary of the method: (§3)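 Cells seeded at 500-1,000 cells/well in growth media, rested 5 hours at 37 degrees C, 5% CO2, then dosed; MIPE compounds at 11-point (from 0.78 nM) and NPC at 8-point (from 0.59 nM) final concentrations. Viability by CellTiter-Glo luminescence after 48 hours.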

[6] = qHTS of pediatric cancer cell lines to identify multiple opportunities for drug repurposing: Primary screen for MG 63 (6-TG R) cells (AID 1347105); note: nearly all actives have a fitted effect of over 50% in size
Summary of the method: as §3

[7] = qHTS of pediatric cancer cell lines to identify multiple opportunities for drug repurposing: Primary screen for control Hh wild type fibroblast cells (AID 1347106);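 note: series mostly up to about 46 µM; a drop in luminescence marks cytotoxicity and a rise apparent proliferation; nearly all actives have a fitted effect of over 55% in size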
Summary of the method: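 Cells (500-1,000/well) in growth media were settled 5 h at 37 degrees C, then given compounds for 48 h. Viability was read as CellTiter-Glo luminescence. Primary runs used MIPE at 11 points (0.78 nM-46 µM) and NPC at 8 points (0.59 nM-46 µM); follow-ups used 11 points.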

[8] = qHTS of pediatric cancer cell lines to identify multiple opportunities for drug repurposing: Primary screen for Rh30 cells (AID 1347107); note: series mostly up to about 46 µM; nearly all actives have a fitted effect of over 75% in size
Summary of the method: as §1

[9] = qHTS of pediatric cancer cell lines to identify multiple opportunities for drug repurposing: Primary screen for Rh41 cells (AID 1347108);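 note: series mostly up to about 46 µM; luminescence drop marks cytotoxic hits; nearly all actives have a fitted effect of over 70% in size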
Summary of the method: as §3

Measured: Potency

COc1cc(NS(=O)(=O)c2ccc(N)cc2)nc(OC)n1
inactive: all assays above

C[C@@H]1CN(c2c(F)c(N)c3c(=O)c(C(=O)O)cn(C4CC4)c3c2F)C[C@H](C)N1
inactive: all assays above

CCOC(=O)c1ccc(OC(=O)CCCCCN=C(N)N)cc1
not listed: [9]
inactive: all other assays above

CO[C@@H]1[C@@H](OC(N)=O)[C@@H](O)[C@H](Oc2ccc3c(O)c(NC(=O)c4ccc(O)c(CC=C(C)C)c4)c(=O)oc3c2C)OC1(C)C
inactive: all assays above

CCc1cc(C(N)=S)ccn1
not listed: [9]
inactive: all other assays above

NC(=O)c1cccc(N)c1
inactive: all assays above

CCn1cc(C(=O)O)c(=O)c2cc(F)c(N3CCN(C)CC3)cc21
inactive: all assays above

NCCCC(O)(P(=O)(O)O)P(=O)(O)O
inactive: all assays above

O=C(O)C1CCCN(CCC=C(c2ccccc2)c2ccccc2)C1 (stereo unspecified)
not listed: [9]
inactive: all other assays above

OC(Cn1cncn1)(Cn1cncn1)c1ccc(F)cc1F
not listed: [9]
inactive: all other assays above

Cc1cc(NS(=O)(=O)c2ccc(N)cc2)no1
inactive: all assays above

CC(C)C1CCC(C(=O)N[C@H](Cc2ccccc2)C(=O)O)CC1 (stereo partly specified)
not listed: [9]
inactive: all other assays above

CC1=NN(c2ccccc2)C(=O)C1
not listed: [9]
inactive: all other assays above

CC1=C(C(=O)O)N2C(=O)[C@@H](NC(=O)C(N)c3ccccc3)[C@H]2SC1 (stereo partly specified)
inactive: all assays above

CCN[C@H]1C[C@H](C)S(=O)(=O)c2sc(S(N)(=O)=O)cc21
inactive: all assays above

CN(C)CCc1c[nH]c2ccc(CS(=O)(=O)N3CCCC3)cc12
inactive: all assays above

CCCOc1ccc(C(=O)OCCN(CC)CC)cc1N
inactive: all assays above

OCc1ccc(-c2nn(Cc3ccccc3)c3ccccc23)o1
active: [4] 1.72 µM
not listed: [9]
inactive: all other assays above

CCOCC(O)COc1ccc(NC(=O)CC[S+](C)C)cc1 (stereo unspecified)
not listed: [9]
inactive: all other assays above

CC(=O)Oc1ccccc1C(=O)Nc1ncc([N+](=O)[O-])s1
inactive: [6] | [7]
active: [1] 27 µM and 15 µM | [2] 39.5 µM and 21.9 µM | [3] 42.9 µM | [4] 22.2 µM | [5] 42.9 µM and 23.7 µM

CN1CCN(c2c(F)cc3c(=O)c(C(=O)O)cn4c3c2OCN4C)CC1
not listed: [9]
inactive: all other assays above

CC[C@H](NC(C)C)[C@H](O)c1ccc(O)c2[nH]c(=O)ccc12
inactive: all assays above

Cc1onc(-c2ccccc2Cl)c1C(=O)N[C@@H]1C(=O)N2[C@@H]1SC(C)(C)[C@@H]2C(=O)O
inactive: all assays above

Source: PubChem BioAssay (NCATS)
